# High-throughput results deposited in PubChem by National Center for Advancing Translational Sciences (NCATS).
# Compounds with a hit are over-represented: about 10% of the library has one in this group of screens.
# NIH3T3 tox = kills NIH 3T3 cells | 94,000 compounds, 4.3% hits | Potency, µM (titrated, usually from 96.7 µM), for inactives: top-dose activity change, negative = cytotoxicity, usual class: inhibitors | NIH 3T3 viability, CellTiter-Glo ATP luminescence, 48-72 h | AID 1345082; note: nearly all actives have a fitted effect of over 55% in size
#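 NIH 3T3 cells at 400 cells/well received 23 nL of compound by pintool and were incubated 48 or 72 h at 37 °C. Viability was read as ATP-coupled CellTiter-Glo luminescence.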
# hNpr1 antagonist = blocks ANP-stimulated signaling of human Npr1 receptor; AID 1347048; HEK293 hNpr1 GloSensor cGMP, ANP-stimulated luminescence; Potency, µM (doses to about 46.3 µM), inactives show at the highest dose activity change, negative = inhibition, most hits filed as inhibitors; 76,000 compounds, 1.6% hits; P16066; calls by dose curve; note: nearly all actives have a fitted effect of over 60% in size
# Target sequence (P16066 whole entry, looked up): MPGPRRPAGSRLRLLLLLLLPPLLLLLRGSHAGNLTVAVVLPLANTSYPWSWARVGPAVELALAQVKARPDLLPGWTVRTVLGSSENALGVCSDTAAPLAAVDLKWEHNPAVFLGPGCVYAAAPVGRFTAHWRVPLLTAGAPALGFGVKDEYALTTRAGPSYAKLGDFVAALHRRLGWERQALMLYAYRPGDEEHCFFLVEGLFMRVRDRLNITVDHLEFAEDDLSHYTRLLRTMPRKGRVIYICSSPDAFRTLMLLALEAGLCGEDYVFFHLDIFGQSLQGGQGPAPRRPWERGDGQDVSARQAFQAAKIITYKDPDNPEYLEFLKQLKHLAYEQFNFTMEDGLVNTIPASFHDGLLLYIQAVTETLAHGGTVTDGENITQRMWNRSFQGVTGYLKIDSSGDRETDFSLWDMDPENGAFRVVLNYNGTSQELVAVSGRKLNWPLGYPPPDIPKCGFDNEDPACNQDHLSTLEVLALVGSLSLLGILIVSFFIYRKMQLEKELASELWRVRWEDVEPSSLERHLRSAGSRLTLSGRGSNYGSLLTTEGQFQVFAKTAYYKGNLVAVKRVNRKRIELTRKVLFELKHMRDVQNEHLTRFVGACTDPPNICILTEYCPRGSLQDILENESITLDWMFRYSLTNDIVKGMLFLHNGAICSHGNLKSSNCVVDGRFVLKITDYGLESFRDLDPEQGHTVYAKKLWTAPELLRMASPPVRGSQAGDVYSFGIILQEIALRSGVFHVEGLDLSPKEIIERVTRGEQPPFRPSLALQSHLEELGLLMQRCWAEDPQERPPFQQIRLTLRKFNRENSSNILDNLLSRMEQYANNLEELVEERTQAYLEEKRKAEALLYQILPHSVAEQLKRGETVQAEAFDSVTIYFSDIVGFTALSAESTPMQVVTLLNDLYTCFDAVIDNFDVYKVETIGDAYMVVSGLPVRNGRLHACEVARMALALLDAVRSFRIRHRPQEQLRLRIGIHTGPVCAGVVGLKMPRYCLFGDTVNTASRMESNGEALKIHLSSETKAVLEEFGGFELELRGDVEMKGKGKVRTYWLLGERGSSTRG
#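 Compound pre-incubated 30 min at room temperature on GloSensor-loaded HEK293 cells stably carrying hNpr1 and the pGS-40F cGMP biosensor. Stimulation uses hNppA at 0.1 nM final; luminescence is taken at baseline and 20 min post-agonist.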
# Luciferase inh = blocks purified firefly luciferase enzyme activity. P08659. purified P. pyralis luciferase, luminescence, biochemical. Potency, µM (highest dose often 115 µM), hits mostly inhibitors. 76,000 compounds, 2.5% hits; note: nearly all actives have a fitted effect of over 65% in size
#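 Luminescence read by CCD imager after adding enzyme (10nM final) to wells holding compound, titrated in qHTS. Substrates 10uM each D-luciferin and ATP; buffer 50mM Tris acetate pH 7.5, 10mM Mg acetate, Tween-20, BSA.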
# HEK cytotox = HEK 293 cell cytotoxicity; HEK 293 viability, ATP luminescence (CellTiter-Glo), 48-72 h; Potency, µM (titrated, usually from 115 µM), for the others: at the top dose activity change, negative = cytotoxicity, hits mostly inhibitors; 94,000 compounds, 6.6% hits; AID 1345083; note: nearly all actives have a fitted effect of over 60% in size
#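 qHTS cytotoxicity; HEK 293, 250 cells/well; compound pinned; 48 or 72 hr, 37 degree Celsius, 5% CO2, 95% humidity; CellTiter-Glo, 10 min RT; luminescence (ATP).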
# GPT2 inhibitor = GPT2 alanine aminotransferase inhibition; 100,000 compounds, 0.25% hits; Q8TD30; Recombinant GPT2, coupled pyruvate oxidase/HRP Amplex Red fluorescence; Potency, µM (highest dose often 57.7 µM), inactives show at the top dose activity change, negative = inhibition, usual class: inhibitors; note: nearly all actives have a fitted effect of over 60% in size
#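 Recombinant GPT2 (10ng/uL) with 250uM a-KG and 2mM L-alanine, 30 min at room temperature, in HEPES pH 7.5 buffer. Pyruvate detected by pyruvate oxidase/HRP/Amplex Red fluorescence after 30 min in the dark; AOA (50uM) as positive control.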
# Active calls of the source: *; i = inactive; ? = inconclusive; . = not tested or not shown; [ ] = remark or other dose. Unless noted, calls come from the whole dose curve; as a rule, active = well fitted curve in the direction sought with a large enough effect; inconclusive = small, poorly fitted or top-dose-only effect, or another doubt; inactive = no such curve, though single readings can be large; an effect the other way counts as inactive or inconclusive. % is set by controls: 0 for no effect and ±100 for the full control effect; potency is the fitted concentration of half-maximal effect.
SMILES,NIH3T3 tox,hNpr1 antagonist,Luciferase inh,HEK cytotox,GPT2 inhibitor
COCCCNC(=O)c1cnc2n[nH]c(-c3ccccc3)c2n1,?,-6.3%[70.6 µM],i,100µM*,?
O=C1CCC2(CCCN(c3nc4ccccc4s3)C2)CN1Cc1cccnc1 (centres undefined),1.7%,6.5%,i,4.3%,?
CN(c1cc(=O)c2ccnc(-c3cccc(C(F)(F)F)c3)c2o1)C1CCOCC1,12.6µM*,-0.7%[70.6 µM],i,-19.2%[172 µM],i
O=c1cc(N2CCOCC2)oc2c(N3CCOCC3)nccc12,39.8µM*,6.3%[70.6 µM],i,?,i
O=C(c1cc2cn(C3CC3)cc2s1)N1CCc2ccccc2C1,?,-1.1%,i,89.1µM*,1.6%
COCCNC(=O)c1cc(-c2ccc(OC)cc2)nc2c1c(C1CCCN1)nn2C (centres undefined),?,.,.,-25.2%,i
Cc1ccccc1-n1nc(C)c(CCC(=O)N(C)C(C)C)c1Oc1ccccc1F,?,-18.8%,i,44.7µM*,-14.5%
O=C(c1ccc(F)cc1)N1CC(c2noc(-c3ccccc3)n2)C1,-14.5%,0.0%,i,-11.8%,4.7%
Cn1cc(CN2CCNc3cnc(-c4ccccc4)cc3C2)cn1,31.6µM*,-0.5%[70.6 µM],i,?,0.5%[88.5 µM]
COc1cccc(C(CC(=O)NCC(C)C)c2c[nH]c3ccccc23)c1 (centres undefined),-23.0%,-5.0%,i,-29.3%,i
Cc1ccc(C2Cn3nnc(C(=O)N4CCC(C(=O)NCc5ccco5)CC4)c3CO2)cc1 (centres undefined),i,4.7%,31.6µM*,2.6%,1.3%
COCCOc1cc(C)c2c(c1C)C[C@H](C(C)C(=O)NCc1cccs1)CC2 (some centres undefined),?,-12.6%[70.6 µM],i,50.1µM*,i
COC(=O)C1=COC(OC2OC(CO)C(O)C(O)C2O)C2C(C)C(OC(C)=O)C(OC(=O)c3ccccc3)C12 (centres undefined),.,.,.,.,i
CC(C)CN1C(=O)COC[C@@H]1[C@H](O)c1ccc(NC(=O)c2ccc3c(c2)OCO3)cc1,-12.5%[138 µM],-0.9%[70.6 µM],63.1µM*,-21.8%[172 µM],i
CCc1ccc(CN2CCCC(CNC(=O)c3cccc(OC)c3OC)C2)o1 (centres undefined),-2.6%,6.0%,i,?,?
Cc1ccc(CNC(=O)C2CCCN(C3CCN(C(=O)C4CC4)CC3)C2)cc1F (centres undefined),i,6.1%,i,-3.3%,-0.9%
Cc1c(CC(=O)NC(C)C)c2c(n1Cc1ccccc1F)CCCC2=O,-4.3%,-7.5%,44.7µM*,?,i
Cc1cc(N2CCN(CC3(O)CNCCOC3)CC2)n2ncnc2n1 (centres undefined),-1.1%,-2.1%,i,-7.5%,0.2%
O=C1NCCCCCCN(Cc2ccncc2)[C@@H]2CN(Cc3ccncc3F)CC[C@H]12,-11.2%,0.9%,i,-7.8%,-0.6%
Cc1ccc(CN2CCC(c3nn(Cc4ccccc4)c(=O)[nH]3)CC2)cc1,-23.6%,13.7%,i,-5.4%,i
Cc1ncoc1C(=O)N1CCCN(S(C)(=O)=O)C(c2ccccc2)CC(=O)NCC1 (centres undefined),-16.4%,3.7%,i,-1.3%,i
COCCNC(=O)c1cn2ccnc(-c3ccc(OC)cc3)c2n1,4.5%,-1.4%,i,i,-22.1%
CCc1nc2c(c(-c3ccc(O)cc3)n1)CN(Cc1ccccc1OC)CC2,?,-18.2%,i,44.7µM*,-2.5%
CCC1Oc2ccc(NC(=O)Cc3ccccc3)cc2CN(Cc2cccc(OC)c2)C1=O (centres undefined),?,-14.9%,i,?,i
C=CCN1Cc2cc(F)ccc2N(CC(O)COc2ccccc2)CCC1=O (centres undefined),?,.,.,44.7µM*,.
